Source: PubChem BioAssay
Compounds with a hit are over-represented: about 10% of the library has one in this group of screens.
HEK293 tox = cytotoxic compounds in HEK 293 cells; Potency, µM (series often up to 115 µM), without a hit: at the top dose activity change, negative = cytotoxicity, actives largely listed as inhibitors; actives 6.6% (n = 94,000); AID 1345083; HEK 293 viability, ATP luminescence (CellTiter-Glo), 48-72 h; note: % is set by controls: 0 for no effect and ±100 for the full control effect; nearly all actives have a fitted effect of over 60% in size
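Luminescence from cellular ATP, measured with CellTiter-Glo, indicates HEK 293 viability. Cells plated at 250 cells/well are treated with compound for 48 or 72 hr at 37 degree Celsius before reagent addition.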
GPT2 inh = GPT2 alanine aminotransferase inhibition. Q8TD30. Recombinant GPT2, coupled pyruvate oxidase/HRP Amplex Red fluorescence. Potency, µM (highest dose often 57.7 µM), for inactives: at the top dose activity change, negative = inhibition, actives largely listed as inhibitors. actives 0.25% (n = 100,000). AID 1671188; note: % is set by controls: 0 for no effect and ±100 for the full control effect; nearly all actives have a fitted effect of over 60% in size
Target sequence (Q8TD30 whole entry, looked up): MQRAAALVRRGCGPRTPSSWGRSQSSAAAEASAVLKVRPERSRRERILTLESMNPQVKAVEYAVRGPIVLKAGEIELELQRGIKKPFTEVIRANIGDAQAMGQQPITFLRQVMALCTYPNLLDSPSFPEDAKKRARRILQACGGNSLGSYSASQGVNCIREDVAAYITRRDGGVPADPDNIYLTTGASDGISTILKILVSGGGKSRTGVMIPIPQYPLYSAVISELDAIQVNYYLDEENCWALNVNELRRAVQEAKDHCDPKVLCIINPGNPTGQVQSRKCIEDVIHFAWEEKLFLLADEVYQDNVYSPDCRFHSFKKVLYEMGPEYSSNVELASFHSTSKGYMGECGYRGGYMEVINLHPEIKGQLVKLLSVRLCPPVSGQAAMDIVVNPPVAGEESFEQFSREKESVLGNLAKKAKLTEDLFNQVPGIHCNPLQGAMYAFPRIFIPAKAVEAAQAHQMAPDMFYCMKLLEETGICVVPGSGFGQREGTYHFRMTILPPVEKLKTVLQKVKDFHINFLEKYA
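Inhibition is scored from Amplex Red fluorescence generated when pyruvate oxidase and HRP act on pyruvate released by GPT2. Reactions contain 10ng/uL enzyme, 250uM a-KG and 2mM L-alanine and run 30 min at room temperature.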
3T3 cytotox = kills NIH 3T3 cells. actives 4.3% (n = 94,000). AID 1345082. NIH 3T3 viability, CellTiter-Glo ATP luminescence, 48-72 h. Potency, µM (doses to about 96.7 µM), inactives show at the highest dose activity change, negative = cytotoxicity, most hits filed as inhibitors; note: % is set by controls: 0 for no effect and ±100 for the full control effect; nearly all actives have a fitted effect of over 55% in size
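Cytotoxicity is measured as loss of cellular ATP: NIH 3T3 cells (400/well) are exposed to compound for 48 or 72 hr at 37 °C, then CellTiter-Glo luminescence is imaged after 10 min at room temperature.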
hNpr1 antagonist = blocks ANP-stimulated signaling of human Npr1 receptor; P16066; HEK293 hNpr1 GloSensor cGMP, ANP-stimulated luminescence; Potency, µM (doses to about 46.3 µM), for inactives: at the highest dose activity change, negative = inhibition, hits mostly inhibitors; actives 1.6% (n = 76,000); calls by dose curve; note: % is set by controls: 0 for no effect and ±100 for the full control effect; nearly all actives have a fitted effect of over 60% in size
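HEK293 cells stably expressing human Npr1 and cGMP GloSensor pGS-40F, loaded 2 h with 2% GloSensor reagent, given compound 30 min at room temperature. Luminescence read before and 20 min after 0.1 nM hNppA.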
FLuc inh = Photinus pyralis luciferase inhibition | purified P. pyralis luciferase, luminescence, biochemical | Potency, µM (titrated, usually from 115 µM), hits mostly inhibitors | actives 2.5% (n = 76,000); note: % is set by controls: 0 for no effect and ±100 for the full control effect; nearly all actives have a fitted effect of over 65% in size
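Inhibitors were tested against purified firefly luciferase in a biochemical, low-substrate format (both substrates at 10uM) and luminescence measured with a CCD imager.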
NPR1 antag cnf = hNpr1 antagonism, confirmation assay. shares compounds with hNpr1 antagonist. HEK293 hNpr1 cGMP GloSensor luminescence, ANP-stimulated. Potency, µM (top dose mostly 57.6 µM), inactives show at the top dose activity change, negative = inhibition, most hits filed as inhibitors. actives 76% (n = 1,400). AID 1347044; calls by dose curve; note: nearly all actives have a fitted effect of over 70% in size
NPR2 antag = hNpr2 antagonism, selectivity versus Npr1 | shares compounds with hNpr1 antagonist | HEK293 hNpr2 GloSensor cGMP luminescence, CNP-stimulated | Potency, µM (top dose mostly 57.6 µM), inactives show top-dose activity change, negative = inhibition, usual class: inhibitors | actives 67% (n = 1,400); calls by dose curve; note: nearly all actives have a fitted effect of over 70% in size
FLuc inh counter = FLuc enzyme inhibition, Npr1 counter-screen. shares compounds with hNpr1 antagonist. purified FLuc enzyme, luminescence, Km substrate. Potency, µM (doses to about 57.6 µM), without a hit: top-dose activity change, negative = inhibition, usual class: inhibitors. actives 0.7% (n = 1,400). AID 1347047; note: 0% is about no effect
GloSensor ctrl = reduces cGMP signal in GloSensor control cells. shares compounds with hNpr1 antagonist. HEK293 GloSensor cGMP, SNP-stimulated, luminescence. Potency, µM (titrated, usually from 57.6 µM), inactives show at the highest dose activity change, negative = inhibition, most hits filed as inhibitors. actives 69% (n = 1,400). AID 1347051; calls by dose curve; note: % is set by controls: 0 for no effect and ±100 for the full control effect; nearly all actives have a fitted effect of over 70% in size
* marks the source's active call; other numbers are inactive results; i = inactive; ? = inconclusive; / = no result given; [ ] = another dose, or the depositor's remark. Unless noted, calls come from the whole dose curve; as a rule, active = well fitted curve in the direction sought with a large enough effect; inconclusive = small, poorly fitted or top-dose-only effect, or another doubt; inactive = no such curve, though single readings can be large; an effect the other way counts as inactive or inconclusive. Potency is the fitted concentration of half-maximal effect.

SMILES	HEK293 tox	GPT2 inh	3T3 cytotox	hNpr1 antagonist	FLuc inh	NPR1 antag cnf	NPR2 antag	FLuc inh counter	GloSensor ctrl
O=C1COc2ccc(OCc3cncs3)nc2CN1Cc1ccccc1	?	-7%[88.5 µM]	?	-28%[70.6 µM]	i	/	/	/	/
CC(C)(C)CC(=O)N[C@H]1C[C@@H](Cc2cc(COc3ccccc3)on2)C1(C)C	?	3%[88.5 µM]	?	14µM*	i	13µM*	16µM*	2%[86.2 µM]	14µM*
Cc1cnc(CC2CCCNC2)n1Cc1ccc(F)cc1 (centres undefined)	?	1%	-11%	0%	i	/	/	/	/
Cc1n[nH]c(C)c1CN1C[C@@H](CO)[C@H](NC(=O)c2ccccc2)C1	-25%	i	-22%	4%	i	/	/	/	/
Cc1ccccc1CN1Cc2nc(NCc3cccc(F)c3)ccc2OCC1=O	?	-30%[88.5 µM]	79µM*	?	i	40µM*	35µM*	0%[86.2 µM]	40µM*
Cc1cccc(C)c1NC(=O)N(C)CC1CCOC1 (centres undefined)	-1%	-1%	i	1%	i	/	/	/	/
Cc1ccc(SCCN(C)c2cc(C3CC(O)C3)nc(N)n2)cc1 (centres undefined)	28µM*	-13%	?	13µM*	i	24µM*	22µM*	4%	22µM*
O=C(Nc1ccc(Oc2ccccc2)cc1)O[C@@H]1CO[C@H]2[C@@H]1OC[C@@H]2NS(=O)(=O)c1ccc(Cl)cc1	35µM*	-2%	32µM*	?	i	11µM*	12µM*	-13%	9.7µM*
Cc1nn2c(c1-c1ccccc1OCc1ccccc1)N(Cc1ccc(C(=O)O)s1)CCC2	35µM*	-20%	32µM*	6.3µM*	i	5.4µM*	7.7µM*	-9%	6.1µM*
CCc1noc(-c2cn(C3CCCN(C(=O)c4ccc(OC)c(F)c4)C3)nn2)n1 (centres undefined)	3%	-4%	-11%	1%	i	/	/	/	/
Cn1nccc1CN1CCn2c(nn(-c3ccc(C(F)(F)F)cc3)c2=O)C1	?	i	?	/	/	?	?	-2%	?
CN(CC1COc2ccccc2O1)C(=O)c1cn(Cc2ccccc2Cl)nn1 (centres undefined)	-21%	2%	-26%	0%	i	/	/	/	/
CC1(C)[C@H](Cc2cc(CN3CCN(c4ccccc4)CC3)on2)C[C@@H]1NC(=O)NCc1ccccc1	25µM*	1%	?	11µM*	i	22µM*	?	7%	17µM*
COc1cccc(-c2noc(CC3CCN(C(=O)c4ccc(OC)c(OC)c4)CC3)n2)c1	?	1%	?	11µM*	i	9.7µM*	12µM*	1%	11µM*
O=C1CCN(C(=O)[C@@H]2CCCN2C(=O)Nc2ccc3c(c2)OCCO3)CCCCCCN1	i	i	-11%	3%	i	/	/	/	/
O=C(NC1CCCC1)NC1CCN(c2nccc(Nc3ccccc3Cl)n2)CC1	?	-3%	?	/	/	/	/	/	/
